LYPLA2 counter: counter-screen for PME1 inhibitors: inhibitors of human LYPLA2; AID 2177; O95372; inhibition, % at 5.9 µM; recombinant LYPLA2, FP-Rh probe fluorescence polarization; hit rate 0.38% among 320,000;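 active = inhibition above the screen-wide mean plus 3 SD, limit set per campaign, cut at about 26% in these data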;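 also: 0% = LYPLA2 with DMSO and 100% = wells lacking LYPLA2 enzyme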
PREPL inh: inhibitors of human prolyl oligopeptidase-like enzyme PREPL; inhibition, % at 5.96 µM; Q4J6C6; hit rate 0.68% among 320,000; AID 2751; recombinant PREPL, fluorescence polarization activity-based probe; in the data active = inhibition above about 43%;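 also: 0% = enzyme with DMSO and 100% = wells lacking enzyme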
Fam108B inh: blocks mouse Fam108B hydrolase in RBBP9 counter-screen; recombinant Fam108B, FP-Rh probe fluorescence polarization; inhibition, % at 9.51 µM; hit rate 0.33% among 300,000;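 active = inhibition above the screen mean inhibition plus 3 SD, computed separately per campaign, cut at about 18% in these data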;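 also: inhibitors lower polarization as less probe binds the enzyme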
PME-1 inh: PME-1 (human) inhibition; Q9Y570; recombinant PME-1, FP-Rh probe fluorescence polarization; inhibition, % at 5.9 µM; hit rate 0.53% among 320,000; AID 2130;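 active = inhibition above the campaign mean of all compounds plus 3 SD, cut at about 26% in these data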;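 also: competitive labeling of PME-1 active site by serine hydrolase directed probe; 0% = PME-1 with DMSO and 100% = wells lacking PME-1 enzyme; inhibitors block probe labeling so polarization falls and inhibition rises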
Target sequence (Q9Y570 whole entry, looked up): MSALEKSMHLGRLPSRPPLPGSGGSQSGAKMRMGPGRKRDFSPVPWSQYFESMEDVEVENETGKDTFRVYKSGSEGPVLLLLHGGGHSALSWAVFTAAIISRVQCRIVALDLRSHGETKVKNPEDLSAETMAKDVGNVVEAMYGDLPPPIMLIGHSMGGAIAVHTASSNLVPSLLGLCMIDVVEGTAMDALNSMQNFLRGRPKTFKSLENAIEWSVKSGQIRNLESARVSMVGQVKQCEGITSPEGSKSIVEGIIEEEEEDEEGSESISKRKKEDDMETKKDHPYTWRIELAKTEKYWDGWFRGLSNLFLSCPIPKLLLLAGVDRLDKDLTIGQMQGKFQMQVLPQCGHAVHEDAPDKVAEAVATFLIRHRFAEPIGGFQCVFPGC
LYPLA1 counter: blocks human lysophospholipase 1, a PME1 counter-screen. O75608. recombinant LYPLA1, FP-Rh probe fluorescence polarization. inhibition, % at 5.9 µM. hit rate 0.16% among 320,000. AID 2174;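 active = inhibition above the mean of all tested compounds plus 3 SD, set per campaign, cut at about 14% in these data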;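 also: inhibitors block serine hydrolase probe labeling of LYPLA1 so polarization falls; 0% = enzyme with DMSO and 100% = wells lacking LYPLA1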
Target sequence (O75608 whole entry, looked up): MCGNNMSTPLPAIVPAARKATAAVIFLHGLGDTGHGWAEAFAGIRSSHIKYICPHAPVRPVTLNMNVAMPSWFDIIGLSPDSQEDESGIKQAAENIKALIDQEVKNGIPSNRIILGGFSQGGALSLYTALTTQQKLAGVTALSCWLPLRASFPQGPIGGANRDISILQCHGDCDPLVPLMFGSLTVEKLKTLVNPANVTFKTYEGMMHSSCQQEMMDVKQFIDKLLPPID
Fam108b inh conf: Fam108b (mouse) hydrolase inhibition, confirmation assay | shares compounds with Fam108B inh | recombinant Fam108b, FP-Rh probe fluorescence polarization | inhibition, % at 9.51 µM | hit rate 44% among 930 | AID 1978;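 active = inhibition above a limit from the primary screen, the mean over all compounds plus 3 SD, cut at about 19% in these data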;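 also: 0% = median of active Fam108b wells and 100% = catalytically dead S170A mutant; inhibitors free the probe so polarization falls as inhibition rises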
Fam108b ABPP HTS: inhibits mouse Fam108b in gel-based ABPP. shares compounds with Fam108B inh. recombinant Fam108b, fluorophosphonate probe. inhibition, % at 20 µM. hit rate 44% among 260. AID 588649; in the data active = inhibition above about 40%
LYPLA1 confirm: LYPLA1 (human) inhibition, confirmation counter-screen | shares compounds with LYPLA1 counter | recombinant LYPLA1, FP-Rh probe fluorescence polarization | inhibition, % at 5.9 µM | hit rate 69% among 480;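 active = mean inhibition across replicates above the hit cutoff set in the primary screen, cut at about 15% in these data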;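 also: loss of FP-Rh probe labeling of LYPLA1 seen as lower polarization; 0% = LYPLA1 with DMSO and 100% = wells lacking LYPLA1 enzyme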
LYPLA2 confirm: counter-screen for PME1 inhibitors: confirmation of human LYPLA2 inhibitors. shares compounds with LYPLA2 counter. recombinant LYPLA2, FP-Rh probe fluorescence polarization. inhibition, % at 5.9 µM. hit rate 72% among 1,100. AID 2232;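 active = mean inhibition across replicates above the hit cutoff set in the primary screen, cut at about 26% in these data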;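 also: blocked labeling of the enzyme by serine hydrolase FP-Rh probe lowers polarization; 0% = enzyme with DMSO and 100% = wells lacking LYPLA2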
The depositor's hits bear a star; . = no result shown. Most compounds without a hit are left out; they make up all but 1.3% or so of the library.

SMILES	LYPLA2 counter	PREPL inh	Fam108B inh	PME-1 inh	LYPLA1 counter	Fam108b inh conf	others
O=C(CN1C(=O)S/C(=C\c2cc(Cl)c(O)c(Cl)c2)C1=O)Nc1ccccc1	91.8*	6.1	22.6*	22.6	7.0	19.1*	LYPLA2 confirm=81.7*
CCC(CO)Oc1cc(NCc2ccc(C)cc2)c2ncn(C(C)C)c2c1 (configuration not stated)	.	39.5	.	.	.	.
Cc1nonc1C1CCCN1C(=O)c1cc(COc2ccc(F)cc2Cl)on1 (configuration not stated)	8.3	30.9	1.6	-1.1	6.5	.
C#CCOCCOCCOCCNc1nc(N2CCN(C(=O)C(Cc3cc4ccccc4[nH]3)n3cc(C(N)Cc4ccc(O)cc4)nn3)CC2)nc(N2CCN(C(=O)C(CCC(=O)O)n3cc(C(N)C(C)CC)nn3)CC2)n1 (configuration not stated)	-0.4	30.9	-5.5	1.1	1.1	.
Cc1nn(-c2ccccc2)c(C)c1/C=N/Nc1nc2ccccc2[nH]1	5.6	29.4	7.1	-77.8	5.0	.
CN(c1ccccc1)S(=O)(=O)c1ccc(NC(=O)c2ccc(-c3ccccc3)cc2)cc1	30.4*	-13.6	45.4*	63.6*	22.3*	80.0*	Fam108b ABPP HTS=95.0*;LYPLA1 confirm=25.9*;LYPLA2 confirm=34.8*
COC(=O)Cn1cc([N+](=O)[O-])nc1C	2.2	12.5	-5.8	-6.2	-0.9	.
COc1ccc(N=Nc2ccc3ccccc3c2)c(O)c1	-0.3	13.2	-1.1	0.6	-0.6	.
CC1CCN(CCCNC(=O)c2cc3sccc3n2C)CC1	2.2	22.3	-2.9	-0.3	-2.4	.
Cn1c(=O)c(Nc2ccc(Cl)cc2)c2c3c(cccc31)C(=O)c1ccccc1-2	33.3*	20.7	31.5*	31.5*	20.4*	34.4*	Fam108b ABPP HTS=0.0;LYPLA1 confirm=33.5*;LYPLA2 confirm=24.9
COc1cccc(N=Nc2ccc3ccccc3c2O)c1	-4.4	9.2	19.3*	6.8	-4.6	5.0
COCCn1c(N)c(C(=O)NCC2CCCO2)c2nc3ccccc3nc21 (configuration not stated)	70.5*	37.1	60.9*	38.0*	70.1*	-7.3	LYPLA1 confirm=2.2;LYPLA2 confirm=1.7
O=C(O)CSc1cc(NS(=O)(=O)c2ccc(Br)cc2)c2ccccc2c1O	37.5*	9.5	22.3*	29.8*	8.5	2.7	LYPLA2 confirm=20.5
CCn1c(CSc2nccn2C)nc2cc(C(=O)O)ccc21	25.5	19.6	20.3*	25.4	25.6*	59.4*	Fam108b ABPP HTS=0.0;LYPLA1 confirm=24.2*
Cc1cccc(C)c1NC(=O)Cn1c(CN2CCCCC2)nc2ccccc2c1=O	-11.7	11.9	20.8*	-7.2	-1.4	1.6
Cc1c2cc(O)c(=O)cc-2oc2cc(O)c(O)cc12	108.3*	59.6*	114.0*	113.0*	94.6*	137.6*	Fam108b ABPP HTS=0.0;LYPLA1 confirm=94.0*;LYPLA2 confirm=102.0*
Cc1ccccc1NC(=O)Cn1c([N+](=O)[O-])cnc1C	18.3	15.0	6.3	-2.1	3.6	.
CCCC(=Nc1ccccc1)C1=C(O)C(C(=O)OC)C(C)(C)CC1=O (configuration not stated)	-3.4	7.9	0.4	2.4	1.1	.
O=C(O)CC(C(=O)O)N1C(=O)/C(=C/c2ccc(-c3nc4ccccc4s3)o2)SC1=S (configuration not stated)	14.7	16.5	32.4*	-17.3	3.4	-10.6
Cc1ccccc1NC1=C/C(=N\S(=O)(=O)c2ccc(C(=O)O)cc2)c2ccccc2C1=O	31.8*	28.9	54.0*	35.7*	7.2	88.8*	Fam108b ABPP HTS=30.0
O=C(Nc1c2c(nn1-c1ccccc1)CS(=O)(=O)C2)c1ccccc1Br	1.4	-4.6	-2.6	2.5	-1.2	.
O=C(NNc1nc2cc3c(cc2s1)OCCO3)c1ccc(F)cc1	0.6	11.8	3.3	6.6	-0.8	.
Cc1ccc(SCc2cc(=O)c3c(=O)n(-c4ccccc4)[nH]c3[nH]2)cc1	3.0	4.4	5.3	3.0	-0.5	.
O=C1c2ccccc2-c2onc3ccc(NCCCn4ccnc4)c1c23	112.2*	110.2*	121.8*	108.9*	104.7*	149.6*	Fam108b ABPP HTS=80.0*;LYPLA1 confirm=109.4*;LYPLA2 confirm=117.5*
Cc1ccc(C)c(S(=O)(=O)/N=C2\C=C(NS(=O)(=O)c3ccccc3)C(=O)c3ccccc32)c1	-20.4	-6.7	4.2	4.8	-13.0	.
SMILES	LYPLA2 counter	PREPL inh	Fam108B inh	PME-1 inh	LYPLA1 counter	Fam108b inh conf	others
O=C(c1cc2ncc(Br)cn2n1)N1CCN(C(=O)c2ccco2)CC1	-0.9	9.1	19.2*	1.0	-3.2	-6.9
CC(=O)N1CCN(c2ccc(NCc3cccs3)cc2)CC1	-0.1	26.8	5.0	1.7	1.7	.
CCN(CC)S(=O)(=O)c1ccc(N/N=C/c2ccc(O)cc2O)nc1	-1.1	11.4	21.6*	48.1*	-5.1	5.8
CCN(CC)c1ccc(/C=C(\C#N)C(=O)c2ccc(Br)cc2)cc1	25.5	-8.4	60.9*	14.8	32.2*	54.0*	Fam108b ABPP HTS=0.0;LYPLA1 confirm=76.9*
O=C1c2cccc3c(O)ccc(c23)C(=O)N1c1ccc(Cl)cc1	33.1*	28.5	20.3*	36.6*	20.4*	11.8	LYPLA1 confirm=15.5*;LYPLA2 confirm=17.1
CC(=O)Nc1ccc(N2C(=O)c3cccc4c(O)ccc(c34)C2=O)cc1	20.4	19.3	25.6*	17.7	17.2*	12.4	LYPLA1 confirm=15.9*
COc1cc(C2Nc3cccc4cccc(c34)N2)cc(OC)c1OC(C)=O	3.1	21.3	33.7*	22.6	-3.2	0.9
COc1ccc(NC(=O)NCc2cccnc2)cc1	3.6	5.4	3.4	7.8	-4.5	.
Cc1ccccc1C(=O)NC(=S)Nc1ccc(Cc2ccncc2)cc1	9.8	-4.1	-1.1	2.4	0.8	.
CCN(Cc1nc2cc(Cl)ccc2c(=O)[nH]1)C(=O)c1cccc(OCc2c(C)noc2C)c1	9.1	10.1	.	1.1	4.8	.
O=C1NC(c2ccco2)Nc2sc3c(c21)CCN(Cc1ccccc1)C3 (configuration not stated)	5.0	39.7	-6.3	-7.9	-1.8	.
O=C(O)c1ccccc1N/N=C/c1cc(Br)cc(Br)c1O	11.7	19.3	26.7*	49.4*	28.6*	18.9*	LYPLA1 confirm=23.1*
Cc1coc2c1C(=O)C(=O)c1c-2ccc2c(C)cccc12	39.1*	3.2	19.2*	7.8	9.6	15.1	LYPLA2 confirm=8.7
CC(=O)Nc1ccc(NC2=C/C(=N/S(=O)(=O)c3cccs3)c3ccccc3C2=O)cc1	7.8	19.2	40.9*	21.6	-1.6	39.9*
COc1ccc(N=C2NC(=O)S/C2=C\c2ccc(N(C)C)cc2)cc1	33.5*	27.8	31.6*	47.0*	28.1*	27.7*	LYPLA1 confirm=27.5*;LYPLA2 confirm=17.8
